# In the library only some 6.2% were active in any assay of this set; here they are far more common.
# Lassa entry inh = Lassa virus entry inhibition | Lassa virus pseudotype entry inhibition, cell reporter | Potency, µM (highest dose often 37.9 µM), usual class: inhibitors | hit rate 1.2% among 300,000; calls by dose curve; tested in HEK293 cells; further: nearly all actives have a fitted effect of over 50% in size
# Marburg entry inh = inhibitors of Marburg virus binding or cell entry; Marburg virus pseudotyped entry inhibition, cell reporter; Potency, µM (doses to about 37.8 µM), actives largely listed as inhibitors; hit rate 1.8% among 300,000; AID 540276; calls by dose curve; tested in HEK293 cells
# HCMV antiviral = inhibitors of human cytomegalovirus | HFF cells, HCMV-luciferase reporter, 72 h; active compounds read low | activity change, negative = inhibition, % at 57.5 µM | hit rate 4.5% among 410,000 | AID 1259415; in the data active means activity change below about -60%; inconclusive means no clear call, values can overlap the other calls; inactive means above about -39%
#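 HFF cells seeded 16 h at 37C, treated with compounds, infected with luciferase-reporter HCMV at MOI 1 PFU/cell; luciferase read at 72 h post infection, normalized to buffer-only and Salinomycin controls.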
# FMDV antiviral = foot and mouth disease virus antiviral activity; AID 1159524; hit rate 1.2% among 410,000; FMDV antiviral cell-based qHTS; Potency, µM (titrated, usually from 57.9 µM), hits mostly inhibitors; calls by dose curve; tested in HEK293T cells; further: read-out not given here; nearly all actives have a fitted effect of over 45% in size
# Numbers stand for hits; . = inactive; ? = inconclusive; / = not tested or not shown.
SMILES,Lassa entry inh,Marburg entry inh,HCMV antiviral,FMDV antiviral
Cc1ccc(-c2nc3c(=O)n(-c4ccccc4)c4c(c(=O)n(C)c(=O)n4C)c3o2)cc1,.,.,.,.
COc1cccc(N2CCN(C(=O)c3ccc4c(=O)n(CCc5ccccc5)c(=O)[nH]c4c3)CC2)c1,.,.,.,20µM
CCC1CCC2(CC1)NNC(=S)NN2,.,.,-62,.
CC1(C)CC(NC(=O)c2ccncc2)CC(C)(C)N1O,/,/,.,.
CCc1ccc(-c2cc(C(F)(F)F)n3nc(C(=O)Nc4cnn(Cc5ccc(C)cc5)c4)cc3n2)s1,?,9.2µM,/,.
Cn1c(C(=O)NCc2ccccc2)cc2oc3ccccc3c21,?,2.59µM,-89.0,.
Cc1nc(NC(C)c2ccccc2)c2oc3ccccc3c2n1 (stereo unspecified),?,?,-65.4,12.6µM
CC(C)C[C@H]1CNC(=S)N1CC1CCCN1C[C@H](Cc1ccccc1)N1C[C@H](Cc2ccc(O)cc2)N(CC2CCCCC2)C1=S (stereo partly specified),/,/,.,.
O=S(=O)(c1ccc(F)c(F)c1F)N1CCN(C(=S)NC2CC3CCC2C3)CC1 (stereo unspecified),/,/,?,.
CCCCc1ccc(Nc2cc(C)nc(-n3nc(C)cc3C)n2)cc1,?,/,-96.8,.
Cc1sc2ccccc2c1CNC[C@H]1O[C@@H](n2cnc3c(N)ncnc32)[C@H](O)[C@@H]1O,/,/,.,.
COC(=O)c1ccc(C2C(C#N)=C(C)NC3=C2C(=O)CC(C)(C)C3)cc1 (stereo unspecified),.,.,.,.
O=C(CSc1nnc(NC2CCCCC2)s1)NC1CCS(=O)(=O)C1 (stereo unspecified),.,.,.,.
COc1ccccc1NS(=O)(=O)c1cccc(C(=O)N/N=C(\C)c2ccncc2)c1,.,.,.,.
O=C(Nc1ccc(N2CCN(c3ccc(C(F)(F)F)cn3)CC2)nc1)c1cccs1,.,.,?,?
CCOc1cc(NC(=S)NCCCN(C)C)c(OCC)cc1NC(=O)c1cccs1,.,?,-64,.
Cc1c(Cl)cccc1NC(=O)Cn1c(CCC(=O)O)ccc1-c1cccs1,.,.,.,.
CCN(CC)S(=O)(=O)c1ccc(N2CCOCC2)c(NC(=O)c2ccc(F)cc2)c1,.,.,.,.
Fc1ccc(CN(Cc2ccccc2)C(c2cccs2)c2nnnn2C2CCCCC2)cc1 (stereo unspecified),?,?,-77,.
CCOC(=O)CC(=O)Nc1cc2ccc(OC)c(OC)c2cc1C(=O)OCC,/,/,.,.
Oc1[nH]c2ccc(Br)cc2c1N=NC(=S)N1CCOCC1,/,/,-100.2,3.16µM
Cc1nn(Cc2ccccc2)c(C)c1C(=O)NCC(c1cccs1)N1CCOCC1 (stereo unspecified),.,.,.,.
Cc1ccc2c(c1)N(C(=O)CCC(=O)N1CCN(c3ccccc3)CC1)CCO2,/,/,.,.
O=C(c1ccccc1)c1nn(-c2ccc(Cl)cc2)c(=O)cc1C(F)(F)F,11µM,8.9µM,-104,28µM
Cc1cc(Nc2ccccc2C)nc(-n2nc(C)cc2C)n1,?,/,-68.6,.
SMILES,Lassa entry inh,Marburg entry inh,HCMV antiviral,FMDV antiviral
CCc1nc(Nc2cccc(O)c2)c2oc3ccccc3c2n1,/,/,/,22.4µM
COc1ccc2nc(Nc3nc(CSc4nnc(C)s4)cc(=O)[nH]3)nc(C)c2c1,.,.,/,/
Cc1cc(C)cc(-n2c(SCC(N)=O)nc3c([nH]c4ccccc43)c2=O)c1,?,/,-71,.
CCc1ccc(/C=C2\SC(=S)N(CCCC(=O)Nc3ccccn3)C2=O)cc1,11µM,?,-103,20µM
Cc1ccc(-c2nnc(Nc3ccc4c(c3)OCO4)c3ccccc23)cc1S(=O)(=O)NC(C)C,?,?,-92,.
Cn1nc(C(C)(C)C)cc1C(=O)NCc1cc(F)cc2c1OCOC2,/,/,-71.6,12.6µM
COc1ccc(CNC(=O)c2cc(-c3ccc(C)cc3)nc3n[nH]c(-c4ccc(Br)cc4)c23)cc1,.,/,.,.
O=C(Nc1ccc(Br)cc1)c1cccc(S(=O)(=O)Nc2ccccn2)c1,.,?,.,.
CC(C)(C)c1csc(NC(=O)c2ccccc2O)n1,?,11µM,-94,?
COC(=O)c1ccccc1NC(=O)C(C)n1nc(C)c2c(C)n(-c3ccccc3)nc2c1=O (stereo unspecified),/,/,?,.
COc1cc(OC)cc(C(=O)Nc2ccc3nc4n(c(=O)c3c2)CCCCC4)c1,.,?,.,.
CC(=O)Nc1cccc(OC(=O)c2ccoc2C)c1,.,.,.,.
COCc1nnc(NC(=O)c2ccccc2Oc2ccccc2)s1,.,.,.,.
Cc1ccc(-n2ncc(C(=O)NCCN3CCc4ccccc4C3)c2C2CCN(C(=O)OC(C)(C)C)CC2)cc1C,.,/,.,.
COc1ccc(Nc2nc(-c3ccc(C)cc3)nc3ccccc23)c(OC)c1,.,/,.,.
Cc1ccc(-c2nc(N/N=C/c3ccncc3)c3ccccc3n2)cc1,?,2.91µM,.,1µM
COc1ccc(CNc2ncnc3c2[nH]c2ccccc23)cc1,?,?,-72,?
CC(NCc1cc(Br)ccc1OCC(=O)NCc1ccccc1)c1ccccc1 (stereo unspecified),/,/,-76,?
O=C(Nc1ccc(Cl)c(-c2nc3ccccc3o2)c1)c1ccc(-c2cccc([N+](=O)[O-])c2)o1,.,.,-103,.
O=C(c1ccccc1)N(Cc1ccc(F)cc1)Cc1nc2ccccc2c(=O)[nH]1,.,.,.,.
COc1ccc2[nH]c3c(NCCN(C(C)C)C(C)C)ncnc3c2c1,.,11µM,.,.
COc1ccccc1C(=O)Nc1ccc2c3c(cccc13)CC2,?,?,.,.
O=C(c1ccccc1)c1nn(-c2ccccc2)c(=O)cc1C(F)(F)F,?,?,-67,.
CC(C)(C)NC(=O)CN(Cc1cccs1)C(=O)C1COc2ccccc2O1 (stereo unspecified),.,.,.,.
O=C(N/N=C\c1ccc(CNS(=O)(=O)c2ccc(Cl)cc2)o1)C(=O)Nc1ccc(Oc2ccccc2)cc1,?,?,-99,.
SMILES,Lassa entry inh,Marburg entry inh,HCMV antiviral,FMDV antiviral
CCOC(=O)Oc1c(OC)cc(C(=O)O[C@@H]2C[C@@H]3CN4CCc5c([nH]c6cc(OC)ccc56)[C@H]4C[C@@H]3[C@H](C(=O)OC)[C@H]2OC)cc1OC,/,/,-68,.
COc1cccc2cc(C(=O)N3CCc4ccccc43)c(=O)oc12,.,.,-71,.
O=C(CN1C(=O)CCc2cc(Br)ccc21)Nc1ccc(OC(F)(F)F)cc1,.,/,.,.
Nc1[nH]c(C(=O)c2ccccc2)c(-c2ccccc2C(F)(F)F)c1C(=O)NCCc1c[nH]c2ccccc12,/,/,-61,.
Nc1c(Cl)nc(-c2ccccc2)nc1Cl,/,/,-72.2,.
CCOc1ccccc1C1C(C(=O)Nc2ccccc2)=C(C)Nc2nc(SCC(=O)c3ccc(C)cc3)nn21 (stereo unspecified),.,/,-71.7,.
Cc1ccc(SC(C)c2nc(-c3cccnc3)no2)cc1 (stereo unspecified),.,.,.,.
COC(=O)c1cn(C(=O)c2ccc(C)cc2)c2ccccc12,/,/,.,.
COc1ccc(Cl)cc1NC(=O)Nc1ccc(C(=O)N2CCCC2)cc1,.,?,.,?
O=C(NC1CCCC1)C(c1ccncc1)N(C(=O)c1csnn1)c1cccc(Cl)c1 (stereo unspecified),.,.,.,.
O=C(N/N=C\c1cccc([N+](=O)[O-])c1O)C1COc2ccccc2O1 (stereo unspecified),.,.,.,.
O=C(CCl)Nc1cc2[nH]c(=O)[nH]c2cc1Br,?,?,-105,?
CC(=O)N(CCC(c1ccco1)C(C)C)Cc1ccc(Cl)cc1 (stereo unspecified),10µM,.,.,.

# Assay outcomes as filed in PubChem.
